These results are taken from PubChem BioAssay (NCI).

The panel holds about 83,000 compounds, 20% with a hit somewhere; the sample as a whole holds those more often.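 A percent growth of 40 corresponds to 60% growth inhibition; 0 means no net growth; -100 means all cells died. Active threshold: below 10.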 Values without a mark were called inactive. Calls of active or inactive are those of the source.

What all share (test): NCI-60 one-dose screen, 48 h (100 = growth as untreated, 0 = no growth, -100 = all killed)
Conditions in all cases: 10 µM unless noted

The subject of experiment [1] is NCI-H23 lung.
Experiment [2] relates to NCI-H226 lung.
For experiment [3], the system named is NCI-H322M lung.
Experiment [4] concerns HOP-62 NSCLC.
The test system of experiment [5] is NCI-H460 lung.
For experiment [6], the system named is NCI-H522 lung.
In experiment [7] the test system is A549/ATCC NSCLC.
The test system of experiment [8] is 786-0 renal.
The test system of experiment [9] is COLO 205 colon.

Regarding `O=C(Nc1cccc(C2=NCCN2)c1)c1ccc(N=Nc2ccc(C(=O)Nc3cccc(C4=NCCN4)c3)cc2)cc1`, the growth is 44.3% in [1]; 81.5% in experiment [2]; 64.7% in experiment [3]; 42.3% in [4]; 41.9% in experiment [5]; 36.2% in experiment [6]. In addition, the growth in experiment [7] is 33.9%; in [8], 69.2%; in experiment [9], 64.5%.

For the molecule `O=c1c2cc(Cl)ccc2oc2ccc(OCCCCCN3CCCCCC3)cc12`, the growth in [1] was 87.5%; in [2] it was 90.1%; in experiment [3] it was 89.6%; in experiment [4] it was 79.7%; in [5], 63%; in experiment [6], 80.2%. Further, the growth in experiment [7] is 61.2%; in experiment [8] it was 70.2%; in experiment [9], 76.7%.

Consider `Cc1ccccc1Nc1n[nH]c(Cc2ccccc2)n1`, for which the growth was 102% in experiment [1]; 100% in [2]; 99.1% in experiment [3]; 94.6% in experiment [4]; 108% in experiment [5]; 58% in [6]. Further, the growth is 100% in experiment [7], 105% in [8] and 122% in experiment [9].

As for `C=C1C(=O)O[C@H]2[C@H]1CC/C(COC(=O)NCc1ccc(Cn3c(=O)sn(CCCl)c3=O)cc1)=C\CC[C@@]1(C)O[C@@H]21`, the growth in [1] was 103%; in [2] it was 79.8%; in [3] it was 95.1%; in experiment [4] it was 75.3%; in experiment [5], 97.8%; in experiment [6], -68% (active). Besides, the growth in [7] was 86%; in experiment [8], 32.4%; in experiment [9], -48.1% (active).

As for `COc1cc(NC(=O)CSc2nc3ccc(Cl)cc3c(=O)n2Cc2ccccc2)cc(OC)c1OC`, the growth in experiment [1] is 76.8%; in [2] it was 46.4%; in experiment [3], 82.3%; in [4], 91.3%; in [5], 64.7%; in [6] it was 57.7%. The growth in [7] is 67.3%; in experiment [8] it was 58.5%; in experiment [9], 83.2%.

On to `CCOC(=O)C1OC2(CCCC2)OC1C(=O)OCC` (stereo unspecified), for which the growth in experiment [1] is 103%; in [2] it was 97.1%; in experiment [3], 94.3%; in experiment [4], 103%; in [5], 116%; in [6], 90.5%. In addition, the growth in experiment [7] is 102%; in experiment [8] it was 100%; in [9], 111%.

With `O=C(c1ccccc1)C1OC1C(=O)c1ccccc1` (stereo unspecified), the growth in experiment [1] is 3.63% (active); in experiment [2], 61.1%; in [3], 75.4%; in experiment [4], 21%; in experiment [5], 64.1%; in experiment [6], 8.93% (active). The results for the growth in [7], in [8] and in experiment [9] were 70.4%, 15.1% and 27.6%, respectively.

`C(=Nc1ccc(-c2ccc(N=Cc3ccccc3)cc2)cc1)c1ccccc1`: the growth was 101% in experiment [1]; 97.4% in [2]; 103% in experiment [3]; 101% in [4]; 116% in experiment [5]; 70% in experiment [6]. The figures for the growth in [7], in experiment [8] and in experiment [9] were 93.8%, 104% and 117%, respectively.

As for `O=S1(=O)NCCN1CCNc1nccc(-c2c(-c3cccc(O)c3)nc3sccn23)n1`, the growth in [1] is 104%; in [2], 105%; in experiment [3], 115%; in experiment [4], 115%; in [5], 107%; in [6] it was 87.2%. For the same molecule, the figures for the growth in experiment [7], in experiment [8] and in experiment [9] were 106%, 126% and 42.4%, respectively.

Turning to `CCOCCNc1ccc(S(=O)(=O)c2ccc(N)cc2)cc1N`, the growth in experiment [1] was 92.5%; in [2], 94.6%; in experiment [3], 101%; in [4], 110%; in [5], 109%; in experiment [6], 96%. Besides, the growth in experiment [7] was 91.5%; in experiment [8], 108%; in experiment [9], 110%.

Regarding `CC(C)CCSc1nc(Nc2ccccc2)c(C#N)c(-c2ccc(F)cc2)n1`, the growth in [1] is 74.4%; in [2], 90.7%; in experiment [3], 49.8%; in experiment [4], 56.5%; in experiment [5] it was 6.55% (active); in experiment [6] it was 61%. Further, the growth in experiment [7] is 25.3%; in experiment [8], -9.8% (active); in [9], 18.6%.

With `COc1ccc(-c2nc3c(c(-c4ccc(Cl)cc4)nn3-c3ccccc3)c(-c3ccc(O)cc3)c2C#N)cc1`, the growth was 52.8% in experiment [1]; 70.6% in [2]; 75.5% in experiment [3]; 57.5% in experiment [4]; 14.1% in [5]; 58.3% in experiment [6]. Also, the growth was 41.2% in experiment [7], 9.2% (active) in [8] and 57.8% in experiment [9].

Consider `C=C(C)[C@@H]1CC[C@]2(C(=O)NS(=O)(=O)c3ccccc3)CC[C@]3(C)[C@H](CC[C@@H]4[C@@]5(C)CC[C@H](OC(=O)NS(=O)(=O)c6ccccc6)C(C)(C)[C@@H]5CC[C@]43C)[C@@H]12`, for which the growth in [1] is -9.55% (active); in experiment [2], 30.9%; in experiment [3], 34.1%; in experiment [4], -13.4% (active); in [5] it was -53.8% (active); in experiment [6] it was 16.7%. The results for the growth in experiment [7], in [8] and in experiment [9] were 18.3%, -43.5% (active) and 31.8%, respectively.

As to `C=C(c1ccc(C(=O)NCCCn2ccnc2)cc1)c1cc2c(cc1C)C(C)(C)CCC2(C)C`, the growth was 44% in experiment [1]; 72.3% in experiment [2]; 42.8% in [3]; 18% in experiment [4]; 13.9% in experiment [5]; 10.2% in [6]. Moreover, the growth was 40.3% in experiment [7], -17% (active) in [8] and 10.3% in experiment [9].
